Screening data from PubChem.
This is a sample that favours compounds with a hit; in the whole collection about 21% have one here.
Sm TGR inh: inhibitors of Schistosoma mansoni thioredoxin glutathione reductase. Q962Y6. purified TGR, DTNB reduction, TNB absorbance 405 nm. Potency, µM (highest dose often 114 µM), for the others: at the highest dose activity change, negative = inhibition, usual class: inhibitors. 3% of 360,000 active; further: potency means the concentration at half of the fitted maximal effect; on the % scale 0 is the no-effect control and ±100 the full control effect; nearly all actives have a fitted effect of over 60% in size
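First, TGR (20 nM dispensed) and NADPH were mixed with compound. Second, a 15 min room-temperature incubation followed. Third, further NADPH and then DTNB were added to start the reaction. Finally, TNB absorbance was monitored kinetically.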
Pf growth 96h: P. falciparum growth inhibition at 96 hours | P. falciparum luciferase reporter growth, 96 h | Potency, µM (top dose mostly 28.7 µM), for inactives: at the highest dose activity change, negative = inhibition, hits mostly inhibitors | 6.9% of 320,000 active; further: potency means the concentration at half of the fitted maximal effect; on the % scale 0 is the no-effect control and ±100 the full control effect
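96 h incubation, 37 C, 5% CO2, of luciferase-reporter P. falciparum-infected RBCs (2% hematocrit, 0.05% parasitemia final) with test compounds; endpoint luminescence.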
Cycloheximide cs: affects cycloheximide protein synthesis inhibition readout, counter-screen. cell reporter, cycloheximide protein synthesis inhibition counterscreen. max response, %. 12% of 300,000 active. AID 2314; in the data active means max response mostly above about 13%, no sharp cut-off; inactive means mostly below about 14%; further: read at 38.3 µM for the half of the compounds with a filed dose; 0% is about no effect
Shiga toxin inh: Shiga toxin inhibition. Vero cells, Shiga toxin protein synthesis inhibition reporter. inhibition, % at 38.7 µM. 9.2% of 290,000 active. AID 2315; in the data active means inhibition mostly above about 28%, no sharp cut-off; inactive means mostly below about 43%; further: 0% is about no effect
NS1 inh: blocks influenza NS1 protein function. Potency, µM (top dose mostly 46.1 µM), for inactives: top-dose activity, positive = more growth. 0.4% of 270,000 active. AID 2326; calls by dose curve; further: potency means the concentration at half of the fitted maximal effect; actives are rising curves; nearly all actives have a fitted effect of over 50% in size
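Recovery from NS1-induced slow growth read by OD600 in budding yeast switched to galactose assay medium (pH 6.0, -URA) at 1:100 dilution. Compound 23 nl per well; the matching strain lacking NS1 serves as control.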
Pf growth 48h: P. falciparum growth inhibition at 48 hours (one generation); P. falciparum luciferase growth in erythrocytes, 48 h; 5.9% of 310,000 active; Potency, µM (titrated, usually from 28.7 µM), inactives show at the top dose activity change, negative = inhibition, actives largely listed as inhibitors; AID 504832; further: potency means the concentration at half of the fitted maximal effect; on the % scale 0 is the no-effect control and ±100 the full control effect
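Read-out is firefly luciferase luminescence from an integrated reporter in P. falciparum, so falling signal marks reduced parasite growth. Infected erythrocytes were at 2% hematocrit and 0.1% parasitemia (final) in Albumax-supplemented RPMI 1640.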
* marks the source's active call; other numbers are inactive results; ? = inconclusive; . = not tested or not shown; + = active, no number; [ ] = another dose, or the depositor's remark. Unless noted, the call rests on the fitted dose curve; in most records, active means well fitted curve in the direction sought with a large enough effect; inconclusive means small, poorly fitted or top-dose-only effect, or another doubt; inactive means no such curve, though single readings can be large; an effect the other way counts as inactive or inconclusive.

SMILES	Sm TGR inh	Pf growth 96h	Cycloheximide cs	Shiga toxin inh	NS1 inh	Pf growth 48h
CCCc1nc2ccc(NC(C)=O)cc2c(=O)n1Cc1ccccc1Cl	-1%	-20%	-1	-14	-22%	?
CC(=O)Oc1cc2cccc(OC(C)=O)c(=O)c2c(OC(C)=O)c1OC(C)=O	?	15µM*	-2	-11	-59%	?
Cc1ccc(NC(=O)CCCn2c(=S)[nH]c3ccsc3c2=O)cc1C	-9%	?	-4	-10	20%	16%
CC(=O)Nc1sc2c(c1C#N)CCCC2	-4%	?	4	1	-17%	6%
COc1cc2oc(=O)ccc2cc1O	.	.	-6	-4	.	.
Cc1cc(N2CCN(c3ccccc3F)CC2)nc2cc(O)ccc12	-9%	0%	25*	95*	-11%	10µM*
CCc1cccc(CC)c1NC(=O)Cn1c(-c2ccccc2Cl)nc2ccccc21	3%	5%	22*	37*	8%	39%
CC(C)c1ccc(C(=O)Nc2cccnc2)cc1	5%	10µM*	36*	.	-44%	317%
Cc1ccccc1OCC(=O)N/N=C/c1ccc2c(c1)OCCO2	-23%	2.6µM*	31*	19	-20%	-1%
COc1ccc(C2=NN(C(=O)c3ccccc3)C(c3ccc(OC)c(OC)c3)C2)c(OC(C)=O)c1 (centres undefined)	-6%	10µM*	-4	-7	-3%	12µM*
O=C(CSc1cccs1)Nc1ccc2ccccc2c1	-25%	96%	46*	125*	-33%	36%
CC1CCC/C(=N\NC(=S)NCc2ccccc2)C1 (centres undefined)	-16%	?	-2	4	6%	.
COc1cccc2c(=O)n(CC(=O)NC3CCCCC3)ccc12	0%	21%	9.8*	5	-7%	20%
O=C(COC(=O)c1ccc(O)cc1)NC1CCCC1	-6%	54%	19	16	2%	45%
COCCNC(=O)c1ccc2c3n(nc2c1)-c1ccccc1CO3	-14%	23%	30*	41*	-2%	221%
COc1ccc(CCC(=O)Nc2sc(C(=O)N(C)C)c(C)c2C#N)cc1	-12%	?	2	-5	1%	0%
O=[N+]([O-])c1ccc2ncnc(Nc3ccc4c(c3)OCCO4)c2c1	-1%	?	12	-17	.	9.3µM*
Cc1ccc(CNC(=O)C2CCCN(c3nn4cc(-c5ccc(C)cc5)nc4s3)C2)cc1 (centres undefined)	-1%	.	.	.	.	.
COCCN(C(=O)CSc1nc2ccc(OC)cc2[nH]1)c1c(N)n(Cc2ccccc2)c(=O)[nH]c1=O	-2%	1%	.	.	.	10%
CCNC(=O)NC(=O)CSc1ccc(S(=O)(=O)N2CCCCC2)cn1	-34%	5.2µM*	.	.	.	?
O=C(Oc1ccc(-c2ccccc2)cc1)N1CCCCC1	-13%	.	35*	65*	-1%	75%
COc1cc(NC(=O)C2CCN(S(=O)(=O)c3ccc4c(c3)CCCC(=O)N4)CC2)cc(OC)c1	-2%	.	.	.	.	.
O=C(OCC(=O)N1CCCc2ccccc21)c1cccc(S(=O)(=O)N2CCOCC2)c1	?	36%	.	.	.	-5%
Cc1cccc(-n2ccnc2SCC(=O)c2c(N)n(C3CC3)c(=O)[nH]c2=O)c1C	-7%	?	.	.	.	-26%
CSc1nsc(/C=C/Nc2ccc(Cl)cc2)c1C#N	-17%	1.2µM*	-5	-20	13%	1.2µM*
SMILES	Sm TGR inh	Pf growth 96h	Cycloheximide cs	Shiga toxin inh	NS1 inh	Pf growth 48h
O=C(Nc1ccc(N2CCN(C(=O)c3ccccc3F)CC2)cc1)c1cncc(Br)c1	-18%	?	3	-21	1%	?
N#Cc1ccc(C(=O)Nc2ccn(-c3ccccc3)n2)cc1	-6%	?	-2	-1	-13%	?
Fc1ccc(Oc2cnc3ccccc3n2)cc1	15%	-13%	22	39*	.	22%
CC(C)C(=O)Nc1ccc(NC(=S)NC(=O)c2ccccc2F)cc1	0%	?	15*	30	1%	34%
CCN(c1ccccc1)S(=O)(=O)c1cc(C(=O)OC2CCOC2=O)ccc1C (centres undefined)	-13%	-2%	.	.	.	?
Cc1ccc(OC(=O)C(F)(F)F)c2c1NCCC2	32µM*	.	1	11	6%	?
COc1ccc(SC[C@H](Cc2ccccc2)N2CC[C@@H](C(C)(C)C)CCC2=O)cc1	-21%	?	.	.	.	12µM*
N#Cc1c(-c2ccco2)cc(-c2ccc(F)cc2)nc1N	6.3µM*	2%[5.75 µM]	4	16	2%	-9%
CCCOc1ccc(CNC(=O)Cc2cccs2)cc1	11%	?	46*	108*	-32%	71%
O=C(Cn1ncc2c([nH]c3ccccc32)c1=O)NCCCN1CCN(c2ccc(F)cc2)CC1	9%	.	.	.	.	.
COc1cc2c(cc1OC)-c1c3c(cc4c1[C@@H](C2)N(C)CC4)OCO3	-15%	?	-5	-24	-5%	?
Cc1ccc(C(=O)NCC(=O)NC2CCCCCC2)cc1	-5%	?	+	26*	1%	17%
CCCc1cc(CN(C)C(=O)CC2C(=O)NCCN2Cc2ccccc2C)[nH]n1 (centres undefined)	?	-20%	-4	2	9%	-17%
O=C(NC(=S)Nc1ccc(F)c([N+](=O)[O-])c1)c1ccccc1F	-24%	18%	23*	37*	.	-2%
NC(=O)N[C@H]1NC(=O)NC1=O	.	21%[12.8 µM]	.	.	.	-6%[12.8 µM]
O=C(N/N=C\c1ccc(S(=O)(=O)O)o1)c1ccc2c(c1)OCO2	-5%	?	-3	-4	-4%	-6%
O=C(Nc1ccc(C(=O)N2CCCCC2)cc1)c1ccc(Br)cc1	2%	4.1µM*	9	39	-11%	?
Cc1ccc(OCc2nc3c4c(ncn3n2)-c2ccccc2CC42CCCC2)cc1	-14%	15µM*	1	-5	-3%	?
CCC(C)c1ccc(NC(=O)N2CCOCC2)cc1 (centres undefined)	-16%	25%	41*	68*	-27%	93%
Cc1ccccc1OCC(=O)Nc1ccc2c(c1)OCCO2	9%	150%	51*	108*	-6%	84%
Brc1ccccc1C1=Nn2c(nnc2-c2ccccc2)SC1	-1%	8.3µM*	-3	-13	-136%	?
CSc1nsc(/C=C/Nc2ccc(O)cc2C)c1C#N	-2%	?	28*	28	.	?
CSc1nsc(/C=C/Nc2cccc(Cl)c2)c1C#N	-4%	?	1	30	15%	?
Nc1nc(NC(=O)c2ccccc2Cl)nn1-c1ccccc1	0%	?	13	19	2%	20%
